# Assay results from the supplement of paper PMC12282887.
# ± gives the standard deviation of the averaged measurements.
# How the values were obtained:
# Assay in all cases: promoter activity interaction Z-score (Lux/OD deviation from empty-vector control); higher = stronger promoter induction by the compound
# [1] = test system: E. coli BW25113 acrABp lux reporter
# Outline: (§1)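 E. coli BW25113 (wild type or marA, soxS or rob deletion) carrying low-copy luxCDABE promoter reporters grew in 40 µl LB Lennox in 384-well plates at 37°C. Each compound was tested at four 1:2 dilutions in biological duplicates. OD600 and luminescence were read every 30 min for 12 h. Areas were taken over 0–8 h (wild type) or 1–9 h (mutants), and wells below 10% of median growth area were removed. The score is the Z-transformed residual of growth-normalised luminescence fitted against the empty-vector control.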
# [2] = test system: E. coli BW25113 micFp lux reporter
# Outline: as §1
# [3] = test system: E. coli BW25113 ompFp lux reporter
# Outline: as §1
# [4] = test system: E. coli BW25113 robp lux reporter
# Outline: as §1
# [5] = test system: E. coli BW25113 soxSp lux reporter
# Outline: as §1
# [6] = test system: E. coli BW25113 tolCp lux reporter
# Outline: as §1
# [7] = 0.11 µg/ml, genetic background: wild type
# [8] = 0.11 µg/ml, genetic background: ΔmarA
# [9] = 0.11 µg/ml, genetic background: Δrob
# [10] = 0.11 µg/ml, genetic background: ΔsoxS
# [11] = 0.21 µg/ml, genetic background: wild type
# [12] = 0.21 µg/ml, genetic background: ΔmarA
# [13] = 0.21 µg/ml, genetic background: Δrob
# [14] = 0.21 µg/ml, genetic background: ΔsoxS
# [15] = 0.43 µg/ml, genetic background: wild type
# [16] = 0.43 µg/ml, genetic background: ΔmarA
# [17] = 0.43 µg/ml, genetic background: Δrob
# [18] = 0.43 µg/ml, genetic background: ΔsoxS
# [19] = 0.86 µg/ml, genetic background: wild type
# [20] = 0.86 µg/ml, genetic background: ΔmarA
# [21] = 0.86 µg/ml, genetic background: Δrob
# [22] = 0.86 µg/ml, genetic background: ΔsoxS
smiles,measurement,setting,value
Cc1ncc([N+](=O)[O-])n1CCO [Metronidazole],promoter activity interaction Z-score,[1]; [7],0.0148 ± 0.051
same,promoter activity interaction Z-score,[1]; [8],0.993 ± 0.18
same,promoter activity interaction Z-score,[1]; [9],0.102 ± 0.12
same,promoter activity interaction Z-score,[1]; [10],0.194 ± 0.31
same,promoter activity interaction Z-score,[1]; [11],-0.197 ± 0.0096
same,promoter activity interaction Z-score,[1]; [12],-0.0386 ± 0.09
same,promoter activity interaction Z-score,[1]; [13],0.0596 ± 0.14
same,promoter activity interaction Z-score,[1]; [14],0.187 ± 0.31
same,promoter activity interaction Z-score,[1]; [15],-0.222 ± 0.18
same,promoter activity interaction Z-score,[1]; [16],0.706 ± 0.8
same,promoter activity interaction Z-score,[1]; [17],-0.0336 ± 0.17
same,promoter activity interaction Z-score,[1]; [18],0.0816 ± 0.12
same,promoter activity interaction Z-score,[1]; [19],0.191 ± 0.025
same,promoter activity interaction Z-score,[1]; [20],0.645 ± 0.49
same,promoter activity interaction Z-score,[1]; [21],0.143 ± 0.34
same,promoter activity interaction Z-score,[1]; [22],-0.0136 ± 0.22
same,promoter activity interaction Z-score,[2]; [7],-0.0559 ± 0.11
same,promoter activity interaction Z-score,[2]; [8],-0.0152 ± 0.0074
same,promoter activity interaction Z-score,[2]; [9],0.0206 ± 0.0032
same,promoter activity interaction Z-score,[2]; [10],-0.264 ± 0.11
same,promoter activity interaction Z-score,[2]; [11],-0.327 ± 0.068
same,promoter activity interaction Z-score,[2]; [12],-0.09496 ± 0.00031
same,promoter activity interaction Z-score,[2]; [13],-0.0735 ± 0.081
same,promoter activity interaction Z-score,[2]; [14],-0.0751 ± 0.037
same,promoter activity interaction Z-score,[2]; [15],-0.152 ± 0.26
same,promoter activity interaction Z-score,[2]; [16],-0.0333 ± 0.092
same,promoter activity interaction Z-score,[2]; [17],-0.000559 ± 0.02
same,promoter activity interaction Z-score,[2]; [18],-0.18 ± 0.06
same,promoter activity interaction Z-score,[2]; [19],-0.0833 ± 0.079
same,promoter activity interaction Z-score,[2]; [20],0.00541 ± 0.1
same,promoter activity interaction Z-score,[2]; [21],-0.0861 ± 0.014
same,promoter activity interaction Z-score,[2]; [22],-0.189 ± 0.084
same,promoter activity interaction Z-score,[3]; [7],0.217 ± 0.3
same,promoter activity interaction Z-score,[3]; [8],0.187 ± 0.0061
same,promoter activity interaction Z-score,[3]; [9],-0.155 ± 0.074
same,promoter activity interaction Z-score,[3]; [10],-0.0733 ± 0.12
same,promoter activity interaction Z-score,[3]; [11],-0.138 ± 0.22
same,promoter activity interaction Z-score,[3]; [12],-0.0604 ± 0.18
same,promoter activity interaction Z-score,[3]; [13],0.261 ± 0.17
same,promoter activity interaction Z-score,[3]; [14],0.2636 ± 0.0018
same,promoter activity interaction Z-score,[3]; [15],-0.0385 ± 0.54
same,promoter activity interaction Z-score,[3]; [16],0.144 ± 0.29
same,promoter activity interaction Z-score,[3]; [17],0.609 ± 0.017
same,promoter activity interaction Z-score,[3]; [18],0.11 ± 0.042
same,promoter activity interaction Z-score,[3]; [19],0.547 ± 0.5
same,promoter activity interaction Z-score,[3]; [20],1.12 ± 0.3
same,promoter activity interaction Z-score,[3]; [21],0.862 ± 0.19
same,promoter activity interaction Z-score,[3]; [22],0.815 ± 0.34
same,promoter activity interaction Z-score,[4]; [7],0.061 ± 0.23
same,promoter activity interaction Z-score,[4]; [8],0.425 ± 0.28
same,promoter activity interaction Z-score,[4]; [9],0.355 ± 0.21
same,promoter activity interaction Z-score,[4]; [10],-0.235 ± 0.13
same,promoter activity interaction Z-score,[4]; [11],0.165 ± 0.35
same,promoter activity interaction Z-score,[4]; [12],-0.111 ± 0.75
same,promoter activity interaction Z-score,[4]; [13],0.8 ± 0.29
same,promoter activity interaction Z-score,[4]; [14],0.979 ± 1.1
same,promoter activity interaction Z-score,[4]; [15],0.177 ± 0.99
same,promoter activity interaction Z-score,[4]; [16],0.7 ± 0.077
same,promoter activity interaction Z-score,[4]; [17],0.452 ± 0.054
same,promoter activity interaction Z-score,[4]; [18],-0.0713 ± 0.41
same,promoter activity interaction Z-score,[4]; [19],0.378 ± 0.83
same,promoter activity interaction Z-score,[4]; [20],0.776 ± 0.22
same,promoter activity interaction Z-score,[4]; [21],0.36 ± 0.24
same,promoter activity interaction Z-score,[4]; [22],0.489 ± 0.32
same,promoter activity interaction Z-score,[5]; [7],0.0487 ± 0.14
same,promoter activity interaction Z-score,[5]; [8],0.0513 ± 0.066
same,promoter activity interaction Z-score,[5]; [9],-0.047 ± 0.051
same,promoter activity interaction Z-score,[5]; [10],-0.0356 ± 0.017
same,promoter activity interaction Z-score,[5]; [11],-0.0569 ± 0.11
same,promoter activity interaction Z-score,[5]; [12],-0.088 ± 0.048
same,promoter activity interaction Z-score,[5]; [13],0.106 ± 0.0032
same,promoter activity interaction Z-score,[5]; [14],0.0415 ± 0.21
same,promoter activity interaction Z-score,[5]; [15],0.0827 ± 0.065
same,promoter activity interaction Z-score,[5]; [16],-0.0818 ± 0.06
same,promoter activity interaction Z-score,[5]; [17],0.0852 ± 0.18
same,promoter activity interaction Z-score,[5]; [18],0.0431 ± 0.011
same,promoter activity interaction Z-score,[5]; [19],0.036 ± 0.026
same,promoter activity interaction Z-score,[5]; [20],-0.085 ± 0.049
same,promoter activity interaction Z-score,[5]; [21],-0.132 ± 0.058
same,promoter activity interaction Z-score,[5]; [22],0.0974 ± 0.06
same,promoter activity interaction Z-score,[6]; [7],-0.237 ± 0.51
same,promoter activity interaction Z-score,[6]; [8],0.544 ± 0.53
same,promoter activity interaction Z-score,[6]; [9],-0.201 ± 0.23
same,promoter activity interaction Z-score,[6]; [10],0.183 ± 0.079
same,promoter activity interaction Z-score,[6]; [11],-0.938 ± 0.4
same,promoter activity interaction Z-score,[6]; [12],-0.0891 ± 0.26
same,promoter activity interaction Z-score,[6]; [13],0.158 ± 0.57
same,promoter activity interaction Z-score,[6]; [14],-0.129 ± 0.43
same,promoter activity interaction Z-score,[6]; [15],-0.953 ± 0.17
same,promoter activity interaction Z-score,[6]; [16],0.401 ± 1.3
same,promoter activity interaction Z-score,[6]; [17],-0.12 ± 0.26
same,promoter activity interaction Z-score,[6]; [18],-0.386 ± 0.015
same,promoter activity interaction Z-score,[6]; [19],0.119 ± 0.47
same,promoter activity interaction Z-score,[6]; [20],0.316 ± 0.49
same,promoter activity interaction Z-score,[6]; [21],-0.271 ± 1.3
same,promoter activity interaction Z-score,[6]; [22],0.345 ± 0.71
